Rce1 inh = blocks yeast Ras-converting enzyme. Q03530. yeast membranes, quenched prenylated peptide cleavage fluorescence. calls only. 0.27% of 290,000 active;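 active means fall in fluorescence gain of 50% or more versus controls, with final raw signal at or below 3038400; inconclusive means same 50% fall but final raw signal above 3038400; inactive means fall in fluorescence gain under 50%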;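 further: plate controls were neutral control wells for no effect and wells lacking membranes for full effect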
Target sequence (Q03530 whole entry, looked up): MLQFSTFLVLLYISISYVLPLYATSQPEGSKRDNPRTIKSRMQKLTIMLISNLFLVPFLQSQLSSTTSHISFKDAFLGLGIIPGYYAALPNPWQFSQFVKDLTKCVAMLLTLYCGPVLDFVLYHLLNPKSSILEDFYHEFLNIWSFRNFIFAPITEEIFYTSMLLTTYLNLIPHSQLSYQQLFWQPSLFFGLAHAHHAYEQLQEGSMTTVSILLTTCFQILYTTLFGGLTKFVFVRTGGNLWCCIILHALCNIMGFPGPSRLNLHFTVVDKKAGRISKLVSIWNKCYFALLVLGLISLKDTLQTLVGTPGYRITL
Platelet DG rel = platelet dense granule release activity. human platelet-rich plasma, SFLLRN dense granule ATP release, luminescence. inhibition, %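 (compounds screened at 7.5 µM in platelet-rich plasma)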. 0.22% of 300,000 active. AID 1663;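 active means mean replicate score, as percent of positive control, at or above 50; inconclusive means mean below 50 but at least one replicate at or above 50; inactive means mean and every replicate below 50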
PfM18AAP inh = blocks P. falciparum M18 aspartyl aminopeptidase. 1.2% of 290,000 active. inhibition, % at 7.35 µM. AID 1822. recombinant PfM18AAP, H-Glu-NHMec fluorogenic cleavage;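 active means inhibition above the campaign mean inhibition over all tested compounds plus 3 SD, cut at about 28% in these data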;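 further: 0% = plate median of test compound wells and 100% = 2 mM ZnCl2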
Granule exo inh = lytic granule exocytosis inhibition. TALL-104 LAMP-1 surface exposure, flow cytometry; cells stimulated with thapsigargin and PMA. inhibition, % at 10 µM. 0.66% of 360,000 active. AID 651702;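 active means inhibition above about 55%, limit read from the data; inconclusive means no clear call, values can overlap the other calls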
ABHD5-PLIN5 inh = inhibitors of human ABHD5-perilipin-5 interaction; Q00G26+Q8WTS1; Split G. princeps luciferase complementation, luminescence, 4 h; inhibition, % at 4 µM; 0.78% of 360,000 active;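 active means inhibition above the mean inhibition across every tested compound plus 3 SD, cut at about 22% in these data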;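 further: 0% = DMSO only wells and the 100% control is not disclosed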
Exocytosis CP01 = lytic granule exocytosis inhibition; 11% of 1,500 active; shares compounds with Granule exo inh; inhibition, % at 10 µM; AID 651954; TALL-104 cells, LAMP-1 externalization, flow cytometry; stimulated with PMA plus thapsigargin; in the data active means inhibition above about 60%;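 further: 0% = stimulated vehicle wells and 100% = unstimulated wells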
* = called active by the depositor; i = inactive; u = inconclusive; x = not tested or not shown; + = active, no number. An excerpt weighted towards active compounds, which were near 2.6% of everything screened.

SMILES	Rce1 inh	Platelet DG rel	PfM18AAP inh	Granule exo inh	ABHD5-PLIN5 inh	Exocytosis CP01
CCc1ccccc1S(=O)(=O)Cc1ccc(C(=O)N2CCN(c3ccccc3OC)CC2)o1	i	4	0	1	-37	x
COc1cc(CNCCc2ccccc2)cc(Cl)c1OCc1ccccc1	i	4	-5	99*	14	7
Cc1c(C(=O)OCC(=O)Nc2cccc(S(N)(=O)=O)c2)oc2c1ccc1ccccc12	i	24	1	88*	4	93*
COc1cccc(N2CCN(c3ncnc4c3[nH]c3ccc(F)cc34)CC2C)c1 (stereo not given)	i	26	4	98*	-1	104*
CCCCOC(=O)Nc1ccc(S(=O)(=O)Nc2cc(C)nc(C)n2)cc1	i	-17	-7	7	3	x
Cc1oc(-c2ccccc2)cc1C(=O)NC1CCN(Cc2ccccc2)CC1	i	5	0	67*	-10	-7
Oc1ccc(Cl)cc1/C=C/c1ccc2cccc(O)c2n1	i	11	13	78*	0	-9
O=C(Nc1ccc([N+](=O)[O-])cc1)N1CCc2ccccc2C1	i	-2	2	85*	-7	-12
CCCC1=Nc2cc(C(=O)N3CCN(c4ccccn4)CC3)ccc2Sc2ccc(C)cc21	i	-4	-3	70*	8	-4
CCCCc1ccc(NC(=O)CSc2nc(=O)n(CCN(CC)CC)c3c2CCCC3)cc1	i	35	x	82*	10	-2
COc1ccc(C(=O)Nc2ccc(Cl)cc2C(=O)NCc2ccco2)cc1OC	i	5	9	60*	6	44
Cc1ccc2nc(C)cc(N/N=C/c3cccnc3)c2c1	i	1	1	0	0	x
CC(C)(C)NC(=O)C(c1ccncc1)n1c(=O)c(-c2ccccc2)nc2ccccc21 (stereo not given)	x	x	x	-5	10	x
CCN1CCSc2ccc(C(=O)NCc3cc(Br)ccc3OC)cc21	i	2	4	0	-3	x
CCOc1ccc(N2C(=O)CC(Sc3n[nH]c(-c4ccccc4)n3)C2=O)cc1 (stereo not given)	x	4	3	9	-6	x
O=C(Nc1cc(Cl)ccc1N1CCOCC1)c1ccc2c(c1)OCCO2	i	-11	-3	-4	12	x
Cc1ccc(NC(=O)CSc2nnc(-c3ccoc3C)n2CCCN(C)C)cc1Cl	x	21	1	63*	-2	-5
CCc1ccc(N(C(=O)c2csnn2)C(C(=O)NC(C)(C)C)c2ccncc2)cc1 (stereo not given)	i	5	3	-3	6	x
CN(C)CCNc1oc(/C=C/c2ccccc2)nc1C#N	i	-2	0	-2	2	x
O=C(COC(=O)c1ccccc1SCC(=O)NC1CCS(=O)(=O)C1)NC1CCS(=O)(=O)C1 (stereo not given)	i	4	-3	6	1	x
CCn1c2ccc(C)cc2c2nnc(NN)nc21	i	11	11	-7	-5	x
COc1ccccc1N(CC(=O)NCc1ccccc1C)S(=O)(=O)c1ccc(C)cc1	i	4	2	63*	-4	-13
O=C1C=CC(=O)N1N(c1ccccc1)c1ccccc1	i	8	-18	78*	10	104*
COc1cc(C(=O)NCc2nnc(SCC(=O)N3CCCC3)o2)cc(OC)c1OC	i	2	0	-8	13	x
CCC1=C(C)CN(C(=O)NCCc2ccc(S(=O)(=O)NC(=O)NC3CCC(C)CC3)cc2)C1=O (stereo not given)	i	1	x	-2	7	x
SMILES	Rce1 inh	Platelet DG rel	PfM18AAP inh	Granule exo inh	ABHD5-PLIN5 inh	Exocytosis CP01
CCOc1ccc2c(c1)C(C)=CC(C)(C)N2S(=O)(=O)c1ccc(NC(C)=O)cc1	i	4	1	69*	-4	-12
CCCN(c1ccccc1F)S(=O)(=O)c1cc(-c2cc(C)no2)ccc1OC	i	5	-8	89*	1	-4
CCn1c(SCc2nc3ccccc3c(=O)[nH]2)nnc1-c1cccnc1	i	-1	4	-2	2	x
CCOC(=O)COc1ccccc1C(=O)c1cnn(-c2ccccc2)c1	i	1	1	62*	2	-9
C/C(=C\C(=O)C(F)(F)F)Nc1ccc(C(F)(F)F)cc1	i	2	-1	-2	0	x
CCN(Cc1cccc(OC)c1)CC1CCCN(CCc2cccc(OC)c2)C1 (stereo not given)	i	-2	-11	71*	2	-13
CN(C)S(=O)(=O)c1cccc(NC(=O)COc2ccc(C(=O)c3ccccc3)cc2)c1	i	-19	-12	58*	0	2
COc1ccccc1NC(=O)CSc1nc2sc(C)c(C)c2c(=O)n1C	i	9	-1	60*	-1	-14
O=CNc1cc(-c2ccsc2)cn2c(-c3ccccc3)cnc12	x	x	x	71*	5	82*
COc1cc(-c2coc3c(C(=O)NCc4ccc(OC)c(OC)c4)cccc23)ccc1O	x	x	x	66*	-2	92*
CCOc1ccc(/C=N/N2C(C)CCCC2C)cc1OC (stereo not given)	i	6	8	-12	-7	x
CCc1ccc(NC(=O)CSCCO)cc1	i	3	-3	85*	4	-12
CN(C)CCN(C(=O)c1ccc(S(=O)(=O)N(C)c2ccccc2)cc1)c1nc2cc3c(cc2s1)OCO3	i	7	-2	-1	-3	x
COc1ccccc1N1CCN(S(=O)(=O)CCNC(=O)c2cc(=O)c3ccccc3o2)CC1	i	-14	-1	-6	1	x
CC(=O)Oc1ccccc1N(C(C)=O)S(=O)(=O)c1ccc2ccccc2c1	i	1	-1	-7	-6	x
CCN(CC(=O)NCc1cccs1)C(=O)c1cccc(S(=O)(=O)N2CCc3ccccc32)c1	i	-6	-2	65*	2	-13
CCOC(=O)N1CCN(CCC(=O)c2ccc(Br)cc2)CC1	i	-2	-21	88*	8	8
Cc1cccn2cc(-c3c[nH]c4ccccc34)nc12	i	14	4	5	4	x
c1ccc(CN2CCN(c3nc(NCc4ccco4)c4ccccc4n3)CC2)cc1	i	-1	6	67*	8	30
O=C(Nc1ccccc1Cl)c1sccc1-c1ccccc1	i	-2	4	81*	2	-5
CC(=O)c1c(C)oc2c1cc(O)c1ccccc12	i	-1	-2	89*	2	-13

Bioassay records (PubChem)
